Source: PubChem
EBNA-1 inh = blocks EBNA-1 binding to DNA | EBNA-1 DNA binding, fluorescence polarization | inhibition, % at 14.8 µM | 300,000 compounds, 0.34% hits | AID 1950; in the data active = inhibition above about 28%
MEX-5 binding = C. elegans MEX-5 TCR-2 RNA binding activity; Q9XUB2; MEX-5/FITC-TCR2 RNA binding, fluorescence polarization; hits give low values; activity score (negative = inhibition of binding), % at 10 µM; 300,000 compounds, 0.38% hits; AID 1832;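 active = inhibition past about -25% in most replicates, and total fluorescence under double the plate's negative control median, limit read from the data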;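 also: 0% = DMSO and -100% = 5 µM competing unlabeled TCR2 RNA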
EBV gp42 block = blocks Epstein-Barr virus glycoprotein 42 binding; Fluorescence polarization binding assay, mP read-out; inhibition, % (tested at 21.74 µM); 220,000 compounds, 0.42% hits; AID 1085; in the data active = inhibition above about 50%
ZTA DNA inh = counter-screen for EBNA-1 inhibitors: inhibitors of Epstein-Barr virus ZTA; P03206; ZTA-DNA binding, fluorescence polarization; inhibition, % at 11 µM; 320,000 compounds, 0.15% hits; in the data active = inhibition above about 33%
Target sequence (P03206 whole entry, looked up): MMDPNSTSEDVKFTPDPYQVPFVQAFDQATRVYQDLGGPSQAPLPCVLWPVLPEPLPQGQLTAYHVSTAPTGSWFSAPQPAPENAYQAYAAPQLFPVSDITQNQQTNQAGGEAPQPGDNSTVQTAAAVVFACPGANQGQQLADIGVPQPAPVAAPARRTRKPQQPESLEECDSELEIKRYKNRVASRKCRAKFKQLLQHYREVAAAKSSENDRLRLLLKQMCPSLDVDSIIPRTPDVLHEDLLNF
Zta DNA confirm = EBV ZTA DNA binding inhibition, confirmation; shares compounds with ZTA DNA inh; Zta-ZRE DNA binding, fluorescence polarization; inhibition, % at 11.1 µM; 320 compounds, 30% hits; AID 2361;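 active = mean inhibition across triplicate runs above the hit threshold derived for the original primary screen, cut at about 33% in these data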;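 also: 0% = Zta with DMSO and 100% = wells lacking Zta protein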
EBNA-1 counter = counter-screen for ZTA inhibitors: EBNA-1 DNA binding inhibition. shares compounds with ZTA DNA inh. fluorescence polarization. inhibition, % at 14.8 µM. 320 tested, under 10 active. AID 2362; call rule not given here
* hit, by the source's call; ? = inconclusive; . = not tested or not shown. This is a sample that favours compounds with a hit; in the whole collection about 1% have one here.

SMILES	EBNA-1 inh	MEX-5 binding	EBV gp42 block	ZTA DNA inh	Zta DNA confirm	EBNA-1 counter
C/C=C\C=C\C(=O)N1CC2(CC(c3cccc(NC(=O)CC)c3)=NO2)C[C@H]1C(N)=O (stereo not given in full)	6	0	-6	35*	9	5
CCc1ccc2nc(N(CCCN(C)C)C(=O)c3ccc(S(=O)(=O)N4CCCc5ccccc54)cc3)sc2c1	2	3	.	37*	7	0
COc1cc(/C=C2\S/C(=N/S(=O)(=O)Cc3ccccc3)NC2=O)c([N+](=O)[O-])cc1OC	13	0	-9	39*	8	11
COC(=O)C1=C(C)NC(=S)NC1c1ccc(OCC(=O)N2CCCCC2)c(OC)c1 (stereo not given)	9	1	.	1	.	.
O=C(Nc1cc(S(=O)(=O)N2CCOCC2)ccc1N1CCOCC1)c1ccc(Cl)nc1	7	0	-18	34*	5	5
COc1ccc(NC(=O)c2sc3nc(N4CCOCC4)c4c(c3c2N)CC(C)(C)OC4)c(OC)c1	-2	3	.	-9	.	.
Cc1ccc(CCNC(=O)CC(C)CC2=NS(=O)(=O)c3ccccc3N2)cc1 (stereo not given)	6	2	.	19	.	.
CCOc1ccc(C(=O)N/N=C/c2ccc(-c3ccc(S(=O)(=O)Nc4ncccn4)cc3)o2)cc1	5	4	33	7	.	.
O=C(NCCN1CCN(C(=O)c2ccc(F)cc2)CC1)c1ccc(F)cc1	-8	2	.	7	.	.
COc1ccc(CCC(=O)Nc2ccc3c(c2)OCCO3)cc1	27	1	-24	55*	12	3
CC(C(=O)OCC(=O)c1ccc(Br)cc1)N1C(=O)C2C3C=CC(C3)C2C1=O (stereo not given)	-2	3	.	36*	-8	-6
NC1=NC[C@H](c2ccccc2)N1CCCCC1CCCCC1	6	-3	-6	33*	2	-13
N#C/C(=C(/O)c1ccco1)c1nc2ccccc2s1	-4	-3	0	2	.	.
CCC(=O)Nc1ccc(NC(=S)NC(=O)c2cc3ccccc3o2)cc1	5	-2	-4	10	.	.
O=C1[C@H]2[C@@H](c3ccc(F)cc3)N3C(=O)N(c4cccc(Br)c4)C(=O)[C@@]3(Cc3ccccc3)[C@H]2C(=O)N1C1CCCCC1	10	1	.	4	.	.
CCOC(=O)C1C(=O)C=C(c2ccc(C)cc2)CC1c1ccccc1 (stereo not given)	12	-2	9	4	.	.
O=C(Nn1c(C2CCC2)nc2ccccc2c1=O)c1cccs1	1	1	-14	34*	0	-4
CCC(=O)Nc1c(-c2ccc3ccccc3c2)nc2ccccn12	6	3	.	-1	.	.
O=C(O)c1ccc2c(c1)C(=O)/C(=C\c1ccco1)C2=O	-4	?	12	62*	63*	9
CC(=O)Nc1ccc(NC(=O)CSc2ccc(-c3ccco3)nn2)cc1	-1	-2	5	-2	.	.
O=C1C(=O)N(c2ccccn2)C(c2cccc([N+](=O)[O-])c2)/C1=C(/O)c1ccc(Br)cc1 (stereo not given)	14	-1	.	14	.	.
Nc1ccc2c(c1)C(=O)C(=O)c1ccccc1-2	-8	3	-30	58*	65*	-11
COc1ccc(-n2c(SCCNCCO)nc3sc4c(c3c2=O)CCCC4)cc1	2	3	.	-4	.	.
CCN(CC)CCOC(=O)c1ccc(N/C=C(/C#N)c2nc(-c3ccc(OC)c(OC)c3)cs2)cc1	2	7	-62	74*	51*	20
O=C(c1ccc2c(=O)n3c(nc2c1)CCC3)N1CCCSC1=Nc1ccccc1	-3	0	.	5	.	.
SMILES	EBNA-1 inh	MEX-5 binding	EBV gp42 block	ZTA DNA inh	Zta DNA confirm	EBNA-1 counter
CSc1ccc(/C=N/Nc2nc(C)cc(=O)[nH]2)cc1	-2	0	-5	18	.	.
Cc1ccc(-c2nn(-c3ccccc3)cc2C(=O)O)o1	4	-6	-7	37*	-2	-13
O=C1CNC(=S)N1c1nc(-c2ccccc2)cs1	-7	-1	7	0	.	.
O=C(NCC1CCCO1)c1nn2c(C(F)(F)F)cc(-c3ccco3)nc2c1Cl (stereo not given)	8	-4	.	2	.	.
CCOC(=O)C(=Cc1ccc(-c2ccsc2C(=O)OC)o1)C(=O)OCC	1	-1	-29	-5	.	.
COc1ccc(CCC(=O)NC2CCC(C)CC2)cc1 (stereo not given)	-8	-3	.	0	.	.
C[C@H]1CCC(=O)N([C@H](COc2ccccc2)Cc2ccccc2)CC1	14	0	.	40*	4	3
COc1ccc(NC(=O)Nc2ccccc2F)cc1	12	2	-3	-2	.	.
CN(C)c1ccc(N/C=C/C(=O)c2ccco2)cc1	15	-3	-15	91*	0	-4
